Tests used:
[1] = biological target: Protein kinase C gamma type (Homo sapiens) (UniProt P05129); details: at 1 µM;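 also: each value is an averaged percent inhibition of the enzyme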
[2] = biological target: T1, Protein kinase C iota type (Homo sapiens) (UniProt P41743); details: at 0.1 µM
T1 sequence (whole entry): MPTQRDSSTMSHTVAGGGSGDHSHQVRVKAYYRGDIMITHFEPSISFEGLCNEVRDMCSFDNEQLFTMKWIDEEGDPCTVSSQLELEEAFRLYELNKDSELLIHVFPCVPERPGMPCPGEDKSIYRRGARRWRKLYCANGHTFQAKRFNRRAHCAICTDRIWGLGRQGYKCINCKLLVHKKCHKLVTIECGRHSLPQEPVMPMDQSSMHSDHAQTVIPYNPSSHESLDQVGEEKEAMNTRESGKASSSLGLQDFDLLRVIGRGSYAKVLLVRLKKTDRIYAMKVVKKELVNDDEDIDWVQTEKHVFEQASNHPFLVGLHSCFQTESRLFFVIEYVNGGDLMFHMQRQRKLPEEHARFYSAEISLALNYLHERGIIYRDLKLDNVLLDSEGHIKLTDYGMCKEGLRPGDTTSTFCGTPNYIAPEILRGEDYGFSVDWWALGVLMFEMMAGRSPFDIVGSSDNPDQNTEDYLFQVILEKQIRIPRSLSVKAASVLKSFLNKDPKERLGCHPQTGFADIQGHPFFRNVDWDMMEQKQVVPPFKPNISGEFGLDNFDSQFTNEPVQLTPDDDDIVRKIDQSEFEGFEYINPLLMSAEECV

[3] = biological target: T1, Protein kinase C iota type (Homo sapiens); details: at 1 µM
[4] = biological target: Protein kinase C theta type (Homo sapiens) (UniProt Q04759); details: at 0.1 µM
Chain of Protein kinase C theta type (Homo sapiens) (Q04759 whole entry, looked up): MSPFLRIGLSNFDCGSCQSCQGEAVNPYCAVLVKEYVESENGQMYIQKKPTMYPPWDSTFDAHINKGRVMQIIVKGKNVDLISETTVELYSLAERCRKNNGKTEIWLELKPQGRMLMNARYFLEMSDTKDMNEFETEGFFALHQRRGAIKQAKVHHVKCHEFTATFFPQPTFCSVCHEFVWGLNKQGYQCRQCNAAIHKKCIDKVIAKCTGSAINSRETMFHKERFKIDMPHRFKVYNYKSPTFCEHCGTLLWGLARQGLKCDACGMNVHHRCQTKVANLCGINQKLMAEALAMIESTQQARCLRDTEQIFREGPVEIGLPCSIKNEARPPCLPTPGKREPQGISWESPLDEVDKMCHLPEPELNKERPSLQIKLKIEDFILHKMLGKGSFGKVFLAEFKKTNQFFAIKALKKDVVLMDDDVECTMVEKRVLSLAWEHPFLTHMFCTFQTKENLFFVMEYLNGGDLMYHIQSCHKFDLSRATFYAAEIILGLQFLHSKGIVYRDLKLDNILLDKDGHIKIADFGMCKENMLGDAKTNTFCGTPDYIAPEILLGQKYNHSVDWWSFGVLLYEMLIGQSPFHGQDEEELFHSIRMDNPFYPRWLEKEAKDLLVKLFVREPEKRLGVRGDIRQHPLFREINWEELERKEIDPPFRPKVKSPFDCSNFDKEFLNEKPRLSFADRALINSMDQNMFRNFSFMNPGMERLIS

[5] = biological target: Protein kinase C theta type (Homo sapiens) (UniProt Q04759); details: at 1 µM
[6] = biological target: Protein kinase C beta type (Homo sapiens) (UniProt P05771); details: at 0.1 µM
Chain of Protein kinase C beta type (Homo sapiens) (P05771 2-671 limits assumed): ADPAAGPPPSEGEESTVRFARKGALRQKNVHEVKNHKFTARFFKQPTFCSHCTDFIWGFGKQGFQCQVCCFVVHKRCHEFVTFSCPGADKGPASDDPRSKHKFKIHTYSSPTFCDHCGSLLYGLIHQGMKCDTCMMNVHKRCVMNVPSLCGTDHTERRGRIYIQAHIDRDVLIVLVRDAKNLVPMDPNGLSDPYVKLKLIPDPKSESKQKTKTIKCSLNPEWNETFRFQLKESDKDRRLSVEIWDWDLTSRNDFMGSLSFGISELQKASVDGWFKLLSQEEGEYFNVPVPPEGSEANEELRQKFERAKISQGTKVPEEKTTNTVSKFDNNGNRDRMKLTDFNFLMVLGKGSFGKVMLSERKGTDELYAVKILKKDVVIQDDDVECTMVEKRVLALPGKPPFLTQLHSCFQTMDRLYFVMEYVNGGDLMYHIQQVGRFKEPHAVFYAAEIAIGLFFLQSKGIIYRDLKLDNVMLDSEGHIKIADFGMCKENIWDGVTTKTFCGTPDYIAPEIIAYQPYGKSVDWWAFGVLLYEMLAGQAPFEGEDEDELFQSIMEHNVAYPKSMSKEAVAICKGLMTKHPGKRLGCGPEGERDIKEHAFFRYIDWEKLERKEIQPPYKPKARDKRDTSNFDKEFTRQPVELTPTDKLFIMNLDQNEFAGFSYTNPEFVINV

[7] = biological target: Protein kinase C beta type (Homo sapiens) (UniProt P05771); details: at 1 µM
[8] = biological target: T2, Serine/threonine-protein kinase D1 (Homo sapiens) (UniProt Q15139); details: at 0.1 µM
T2 sequence (whole entry): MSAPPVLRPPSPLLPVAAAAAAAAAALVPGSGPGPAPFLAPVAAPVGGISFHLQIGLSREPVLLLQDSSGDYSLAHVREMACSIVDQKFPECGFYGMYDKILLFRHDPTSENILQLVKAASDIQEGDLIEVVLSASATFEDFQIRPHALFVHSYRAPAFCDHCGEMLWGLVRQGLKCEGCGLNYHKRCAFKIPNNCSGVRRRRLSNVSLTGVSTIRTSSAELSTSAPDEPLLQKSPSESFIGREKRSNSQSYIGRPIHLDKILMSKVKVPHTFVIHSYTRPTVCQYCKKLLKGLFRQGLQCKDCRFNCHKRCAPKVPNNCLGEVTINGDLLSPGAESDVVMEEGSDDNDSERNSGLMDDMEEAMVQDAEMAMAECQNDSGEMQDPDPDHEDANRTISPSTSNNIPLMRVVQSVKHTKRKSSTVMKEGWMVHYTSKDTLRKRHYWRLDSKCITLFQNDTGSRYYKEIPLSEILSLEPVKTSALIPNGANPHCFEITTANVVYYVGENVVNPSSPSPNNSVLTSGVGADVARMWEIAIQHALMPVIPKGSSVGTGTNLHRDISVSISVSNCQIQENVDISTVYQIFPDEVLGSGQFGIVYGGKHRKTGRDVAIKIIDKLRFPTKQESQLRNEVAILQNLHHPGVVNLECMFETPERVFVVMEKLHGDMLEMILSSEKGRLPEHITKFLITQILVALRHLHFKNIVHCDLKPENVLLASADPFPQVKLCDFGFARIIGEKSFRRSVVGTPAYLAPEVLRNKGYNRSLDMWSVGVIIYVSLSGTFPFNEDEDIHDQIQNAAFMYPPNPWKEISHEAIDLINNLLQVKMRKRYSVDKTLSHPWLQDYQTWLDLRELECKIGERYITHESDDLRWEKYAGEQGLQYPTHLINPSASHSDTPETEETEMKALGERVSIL

[9] = biological target: T2, Serine/threonine-protein kinase D1 (Homo sapiens); details: at 1 µM
[10] = biological target: T3, Serine/threonine-protein kinase D2 (Homo sapiens) (UniProt Q9BZL6); details: at 0.1 µM
T3 sequence (whole entry): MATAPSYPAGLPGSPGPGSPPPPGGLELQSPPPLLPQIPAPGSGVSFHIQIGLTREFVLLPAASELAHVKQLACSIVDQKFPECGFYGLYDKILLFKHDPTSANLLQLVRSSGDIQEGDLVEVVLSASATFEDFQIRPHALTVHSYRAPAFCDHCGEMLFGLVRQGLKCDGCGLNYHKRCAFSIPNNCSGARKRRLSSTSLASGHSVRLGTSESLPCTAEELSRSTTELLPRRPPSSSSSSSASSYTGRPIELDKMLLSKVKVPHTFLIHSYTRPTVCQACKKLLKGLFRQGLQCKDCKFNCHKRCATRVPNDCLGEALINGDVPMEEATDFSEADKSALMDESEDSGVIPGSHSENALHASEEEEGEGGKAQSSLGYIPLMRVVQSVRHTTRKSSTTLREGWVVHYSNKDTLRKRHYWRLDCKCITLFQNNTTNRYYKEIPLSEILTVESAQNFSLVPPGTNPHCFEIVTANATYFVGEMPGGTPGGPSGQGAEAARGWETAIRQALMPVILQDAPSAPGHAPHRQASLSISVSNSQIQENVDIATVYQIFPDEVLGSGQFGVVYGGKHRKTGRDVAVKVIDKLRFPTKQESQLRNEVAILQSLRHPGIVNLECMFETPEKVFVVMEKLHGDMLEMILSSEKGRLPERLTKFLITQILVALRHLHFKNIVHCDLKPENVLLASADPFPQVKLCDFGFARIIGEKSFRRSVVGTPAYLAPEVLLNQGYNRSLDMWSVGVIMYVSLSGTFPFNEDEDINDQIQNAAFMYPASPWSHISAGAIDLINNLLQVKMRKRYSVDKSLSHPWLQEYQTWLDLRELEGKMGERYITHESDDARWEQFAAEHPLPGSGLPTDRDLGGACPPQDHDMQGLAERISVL

[11] = biological target: T3, Serine/threonine-protein kinase D2 (Homo sapiens); details: at 1 µM
[12] = biological target: T4, Serine/threonine-protein kinase D3 (Homo sapiens) (UniProt O94806); details: at 0.1 µM
T4 sequence (whole entry): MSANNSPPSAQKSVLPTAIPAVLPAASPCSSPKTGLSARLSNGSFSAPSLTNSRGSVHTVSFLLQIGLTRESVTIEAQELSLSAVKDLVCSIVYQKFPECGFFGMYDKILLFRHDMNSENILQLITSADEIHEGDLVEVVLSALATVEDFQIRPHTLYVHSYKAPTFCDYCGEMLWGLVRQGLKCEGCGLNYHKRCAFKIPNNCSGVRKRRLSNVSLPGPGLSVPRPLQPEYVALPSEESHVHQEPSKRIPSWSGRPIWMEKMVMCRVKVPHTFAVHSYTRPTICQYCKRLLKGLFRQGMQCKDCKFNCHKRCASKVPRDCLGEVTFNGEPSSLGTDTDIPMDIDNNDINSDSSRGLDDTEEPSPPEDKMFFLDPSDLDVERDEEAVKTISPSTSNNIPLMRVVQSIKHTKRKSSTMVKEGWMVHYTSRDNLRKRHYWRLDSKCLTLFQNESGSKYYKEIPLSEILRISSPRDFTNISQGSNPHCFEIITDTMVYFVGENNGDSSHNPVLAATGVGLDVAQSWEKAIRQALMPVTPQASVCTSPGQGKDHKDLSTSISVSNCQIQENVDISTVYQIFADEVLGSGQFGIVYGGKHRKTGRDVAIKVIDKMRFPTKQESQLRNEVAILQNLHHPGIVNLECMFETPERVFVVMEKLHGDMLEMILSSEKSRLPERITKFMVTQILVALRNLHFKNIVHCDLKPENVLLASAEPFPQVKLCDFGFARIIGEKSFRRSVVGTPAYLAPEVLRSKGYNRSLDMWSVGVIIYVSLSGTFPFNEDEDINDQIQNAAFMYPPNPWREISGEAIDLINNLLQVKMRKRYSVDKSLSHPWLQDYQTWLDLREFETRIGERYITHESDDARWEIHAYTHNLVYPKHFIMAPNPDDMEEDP

[13] = biological target: T4, Serine/threonine-protein kinase D3 (Homo sapiens); details: at 1 µM
[14] = biological target: T5, cGMP-dependent protein kinase 1 (Homo sapiens) (UniProt Q13976); details: at 0.1 µM
T5 sequence (whole entry): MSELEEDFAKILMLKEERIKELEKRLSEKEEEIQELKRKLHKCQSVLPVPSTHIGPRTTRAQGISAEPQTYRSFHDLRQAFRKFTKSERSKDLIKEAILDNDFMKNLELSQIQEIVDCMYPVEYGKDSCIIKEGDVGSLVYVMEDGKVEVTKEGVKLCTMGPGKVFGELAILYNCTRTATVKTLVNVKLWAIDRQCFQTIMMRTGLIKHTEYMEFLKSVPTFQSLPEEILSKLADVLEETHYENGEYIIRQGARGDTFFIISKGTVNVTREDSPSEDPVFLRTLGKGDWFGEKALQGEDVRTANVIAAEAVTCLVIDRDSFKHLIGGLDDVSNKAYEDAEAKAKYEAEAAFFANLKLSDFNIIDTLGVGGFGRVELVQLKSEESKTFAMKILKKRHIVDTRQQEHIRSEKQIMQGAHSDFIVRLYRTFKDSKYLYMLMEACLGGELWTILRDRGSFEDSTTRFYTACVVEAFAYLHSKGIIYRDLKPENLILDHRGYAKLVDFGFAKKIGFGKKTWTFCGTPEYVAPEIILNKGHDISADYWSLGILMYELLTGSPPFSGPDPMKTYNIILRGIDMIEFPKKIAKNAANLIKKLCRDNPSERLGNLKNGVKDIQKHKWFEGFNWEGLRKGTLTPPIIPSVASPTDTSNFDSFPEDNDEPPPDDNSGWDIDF

[15] = biological target: T5, cGMP-dependent protein kinase 1 (Homo sapiens); details: at 1 µM
[16] = biological target: T6, cGMP-dependent protein kinase 2 (Homo sapiens) (UniProt Q13237); details: at 0.1 µM
T6 sequence (whole entry): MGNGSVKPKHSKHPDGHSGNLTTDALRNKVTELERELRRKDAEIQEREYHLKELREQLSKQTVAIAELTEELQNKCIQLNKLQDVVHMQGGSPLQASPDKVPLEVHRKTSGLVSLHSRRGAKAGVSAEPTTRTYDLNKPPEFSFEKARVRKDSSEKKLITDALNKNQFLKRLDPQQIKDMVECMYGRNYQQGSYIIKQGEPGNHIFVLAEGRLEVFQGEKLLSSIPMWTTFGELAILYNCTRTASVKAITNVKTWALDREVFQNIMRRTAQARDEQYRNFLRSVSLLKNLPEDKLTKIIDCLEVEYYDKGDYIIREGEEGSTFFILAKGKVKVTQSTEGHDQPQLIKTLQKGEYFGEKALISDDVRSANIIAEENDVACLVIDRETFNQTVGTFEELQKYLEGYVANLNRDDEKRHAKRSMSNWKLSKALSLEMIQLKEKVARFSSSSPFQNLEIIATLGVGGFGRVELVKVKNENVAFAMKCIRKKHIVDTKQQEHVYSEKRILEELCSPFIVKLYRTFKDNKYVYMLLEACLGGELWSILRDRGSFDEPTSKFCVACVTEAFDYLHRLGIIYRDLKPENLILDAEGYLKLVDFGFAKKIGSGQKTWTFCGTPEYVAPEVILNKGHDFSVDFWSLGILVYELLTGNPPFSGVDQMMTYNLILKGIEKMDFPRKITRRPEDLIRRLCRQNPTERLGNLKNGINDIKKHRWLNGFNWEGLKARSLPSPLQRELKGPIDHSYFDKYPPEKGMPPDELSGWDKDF

[17] = biological target: T6, cGMP-dependent protein kinase 2 (Homo sapiens); details: at 1 µM
[18] = biological target: T7, cAMP-dependent protein kinase catalytic subunit PRKX (Homo sapiens) (UniProt P51817); details: at 0.1 µM
T7 sequence (whole entry): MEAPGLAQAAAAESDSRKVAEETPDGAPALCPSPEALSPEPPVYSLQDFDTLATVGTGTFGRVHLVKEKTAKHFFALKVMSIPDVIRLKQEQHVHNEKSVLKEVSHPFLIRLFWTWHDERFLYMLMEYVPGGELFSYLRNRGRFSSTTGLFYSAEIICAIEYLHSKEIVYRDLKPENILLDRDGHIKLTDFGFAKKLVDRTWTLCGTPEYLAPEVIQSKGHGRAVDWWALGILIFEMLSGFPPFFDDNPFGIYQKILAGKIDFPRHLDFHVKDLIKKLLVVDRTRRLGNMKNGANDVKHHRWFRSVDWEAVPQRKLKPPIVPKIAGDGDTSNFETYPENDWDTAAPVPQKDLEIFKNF

[19] = biological target: T7, cAMP-dependent protein kinase catalytic subunit PRKX (Homo sapiens); details: at 1 µM
[20] = biological target: Rho-associated protein kinase 1 (Homo sapiens) (UniProt Q13464); details: at 0.1 µM;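 also: values are mean percent inhibition of ROCK1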
Chain of Rho-associated protein kinase 1 (Homo sapiens) (Q13464 2-1354 limits assumed): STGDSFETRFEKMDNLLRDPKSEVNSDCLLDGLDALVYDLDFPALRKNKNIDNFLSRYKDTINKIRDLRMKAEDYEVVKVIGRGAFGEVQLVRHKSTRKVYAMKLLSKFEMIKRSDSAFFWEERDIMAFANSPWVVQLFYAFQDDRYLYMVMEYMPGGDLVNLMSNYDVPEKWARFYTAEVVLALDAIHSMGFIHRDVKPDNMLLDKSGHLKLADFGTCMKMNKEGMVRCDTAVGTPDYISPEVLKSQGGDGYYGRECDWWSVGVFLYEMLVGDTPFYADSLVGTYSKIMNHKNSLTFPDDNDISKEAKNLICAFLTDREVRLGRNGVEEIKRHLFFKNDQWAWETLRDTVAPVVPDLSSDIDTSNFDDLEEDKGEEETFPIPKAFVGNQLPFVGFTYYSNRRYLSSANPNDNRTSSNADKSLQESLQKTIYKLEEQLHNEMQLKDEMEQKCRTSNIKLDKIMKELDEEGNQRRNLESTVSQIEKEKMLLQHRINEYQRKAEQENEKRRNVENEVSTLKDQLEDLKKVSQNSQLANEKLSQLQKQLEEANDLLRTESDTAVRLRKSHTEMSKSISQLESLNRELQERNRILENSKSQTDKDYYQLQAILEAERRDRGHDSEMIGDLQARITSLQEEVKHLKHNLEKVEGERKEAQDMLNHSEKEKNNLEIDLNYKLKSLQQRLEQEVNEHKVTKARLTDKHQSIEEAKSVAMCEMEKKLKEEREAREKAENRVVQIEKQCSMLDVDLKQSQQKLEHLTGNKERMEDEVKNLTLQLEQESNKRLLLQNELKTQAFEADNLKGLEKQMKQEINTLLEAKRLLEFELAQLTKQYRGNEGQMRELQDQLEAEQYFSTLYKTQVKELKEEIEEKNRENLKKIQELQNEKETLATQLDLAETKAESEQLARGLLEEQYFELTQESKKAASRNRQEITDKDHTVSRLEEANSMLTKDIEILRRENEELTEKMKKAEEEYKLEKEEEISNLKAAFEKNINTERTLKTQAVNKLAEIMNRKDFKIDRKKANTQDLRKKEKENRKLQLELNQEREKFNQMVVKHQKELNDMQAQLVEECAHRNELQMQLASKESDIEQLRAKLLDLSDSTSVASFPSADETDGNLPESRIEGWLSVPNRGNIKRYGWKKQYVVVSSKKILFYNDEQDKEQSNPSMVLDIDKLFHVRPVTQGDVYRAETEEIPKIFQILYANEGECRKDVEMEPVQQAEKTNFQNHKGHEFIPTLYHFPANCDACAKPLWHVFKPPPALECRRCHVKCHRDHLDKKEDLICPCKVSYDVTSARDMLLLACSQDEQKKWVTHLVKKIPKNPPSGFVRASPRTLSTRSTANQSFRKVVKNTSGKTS

SMILES | inhibition [1] [%] | inhibition [2] [%] | inhibition [3] [%] | inhibition [4] [%] | inhibition [5] [%] | inhibition [6] [%] | inhibition [7] [%] | inhibition [8] [%] | inhibition [9] [%] | inhibition [10] [%] | inhibition [11] [%] | inhibition [12] [%] | inhibition [13] [%] | inhibition [14] [%] | inhibition [15] [%] | inhibition [16] [%] | inhibition [17] [%] | inhibition [18] [%] | inhibition [19] [%] | inhibition [20] [%]
Nc1ncnc2occ(-c3ccc(NC(=O)Nc4cccc(C(F)(F)F)c4)cc3)c12 | 2.18 | 3.47 | 3.34 | 2.55 | 2.66 | 1.71 | 2.2 | 5.29 | 7.85 | 5.02 | 4.09 | 5.37 | 5.91 | 3.04 | 1.94 | 2.46 | 3.85 | 1.94 | 3.42 | 4.04
[O-][S+]1CCN(Cc2ccc(-c3ccc4ncnc(Nc5ccc(OCc6ccccc6)c(F)c5)c4c3)o2)CC1 | -0.2 | 1.01 | 1.01 | 0.77 | -0.73 | 0.35 | 0.5 | 2.32 | 4.27 | 3.5 | 4.32 | 2.88 | 3.26 | 1.05 | 3.37 | 0.25 | 2.79 | 0.09 | -1.73 | -0.61
CCc1cccc(NC(=O)Nc2ccc(Oc3ccc4nc(NC(=O)OC)[nH]c4c3)cc2)c1 | 2 | 0.46 | -1.58 | 0.42 | 1.12 | -0.27 | -1.17 | 1.25 | 1.01 | 0.52 | 1.88 | 1.72 | 0.75 | -0.2 | 3.08 | 0.88 | 0.86 | 0.91 | 3.18 | 12.1

From ChEMBL document CHEMBL1961873, “Compounds: GSK PKIS; Assays: Nanosyn kinase panel” (2012)
